This is an account of results in PubChem BioAssay (Tox21).

Inconclusive results are not listed. A number with no mark means an inactive call. Calls follow the shape of the dose curve; as a rule, active = well fitted cell-killing curve with a large enough effect in the repeat runs; inconclusive = weak or mixed curves, or effect the other way; inactive = no such curve, though single readings can be large or run the other way.
% is scaled to controls: 0 for no effect and ±100 for the full control effect.

This test can be described thus: qHTS assay to identify small molecule antagonists of the vitamin D receptor (VDR) signaling pathway - cell viability counter screen (AID 743225). Also: nearly all actives have a fitted effect of over 50% in size. Particulars: VDR-bla HEK293T viability, CellTiter-Glo luminescence, 16 h; series mostly up to 61 µM; viability change, negative = cytotoxic: at the top concentration. The source says: U.S. Tox21 Program National Center for Advancing Translational Sciences [NCATS] NIH Chemical Genomics Center [NCGC] U.S. Environmental Protection Agency [EPA] National Institutes of Environmental Health Sciences [NIEHS] National Toxicology Program [NTP] U.S. Food and Drug Administration [FDA] Tox21 Assay Overview: The vitamin D receptor (VDR), a member of nuclear hormone receptor superfamily, plays a critical role in calcium homeostasis and bone metabolism. It is also involved in cell differentiation and growth, and thrombogenicity. To identify the compounds that inhibit VDR signaling, the VDR-UAS-bla HEK 293T cell line (Invitrogen, Carlsbad, CA, USA) containing a beta-lactamase reporter gene under the control of an upstream activator sequence (UAS) was used to screen the Tox21 10K compound library. The cytotoxicity of the Tox21 compound library against the VDR-bla cell line was tested in parallel by measuring the cell viability using CellTiter-Glo assay (Promega, Madison, WI) in the same wells.
Tox21 Assay Protocol Summary: VDR-bla cells were dispensed at 2,000 cells/5 uL of assay medium per well into black wall/clear-bottom 1536-well plates using a Multidrop Combi (Thermo Fisher Scientific, Waltham, MA) dispenser. After the assay plates were incubated at a 37C and 5% CO2 for 4 h, 23 nL of compounds dissolved in DMSO, positive controls or DMSO only was transferred to the assay plate by a Pintool station (Kalypsys, San Diego, CA), followed by addition of 1 uL of 1-alpha, 25-Dihydroxy Vitamin D3 (3 nM, final concentration in the wells) using a Bioraptr Flying Reagent Dispenser (FRD) workstation (Beckman Coulter, Indianapolis, IN). The plates were incubated at 37C and 5% CO2 for 16 h, and then 1 uL of LiveBLAzerTM B/G FRET substrate was added using a Bioraptr FRD. The plates were incubated at room temperature for 2 h and fluorescence intensity was measured by an Envision plate reader (PerkinElmer, Shelton, CT). For cell viability readout that measures cytotoxicity, 3 ul/well of CellTiter-Glo reagent was added into the assay plates using a Bioraptr FRD. After 30 min incubation at room temperature, the luminescence intensity in the plates was measured using a ViewLux plate reader (PerkinElmer).
On the technique in general: Quantitative high-throughput screening tests each substance at several concentrations.
Regarding `CCCCCCCCCCCC(C)=O`, the “viability change, negative = cytotoxic” value was -13.5%.
Regarding `Cc1cc2c(cc1CC(=O)c1sccc1S(=O)(=O)Nc1onc(C)c1Cl)OCO2`, the “viability change, negative = cytotoxic” value is -0.756%.
Take `COc1cc(OC)cc(OC)c1`: the “viability change, negative = cytotoxic” value was 0.763%.
For the compound `Cc1cc(C)c(N)c(Cl)c1`, the “viability change, negative = cytotoxic” value was -26.7%.
Then `C[n+]1ccccc1/C=N/O`, with 6.83%.
The value for `CC[N+](C)(CC)CC` was 0.222%; that for `CC(O)C(CO)C(C)O` (stereo not given) was -6.45% [at 78.8 µM].
In the case of `CCc1ncc(C)[nH]1`, the “viability change, negative = cytotoxic” value was 8.35%.
Take `Cc1cccc(N)n1`: the “viability change, negative = cytotoxic” value is 2.99% [at 78.8 µM].
The value for `O=S(=O)(O)c1ccc(Cl)cc1` was 9.55%; that for `O=C1c2ccccc2C(=O)N1CO` was 3.38% [at 78.8 µM]; that for `CCCC(=O)C(CC)Sc1ccoc1C` (stereo not given) was -2.78%.
The value for `CC(C)(C)c1ccc(N)cc1` was 13.3%; that for `COC(C)(C)CC(C)=O` was 4.91%; that for `Cc1ccccc1C#N` was -9.01%.
Then `CNC(=O)c1c(I)c(NC(C)=O)c(I)c(C(=O)O)c1I`, with 3.13%; and `CNCCc1ccccn1`, with 5.6%.
In the case of `CNC(C)=O`, the “viability change, negative = cytotoxic” value is 18.6%.
The value for `N#Cc1cc(NC(=O)C(=O)O)c(Cl)c(NC(=O)C(=O)O)c1` was 8.7%.
`O=Cc1ccccc1S(=O)(=O)O`: the “viability change, negative = cytotoxic” value was 20.6%.
Then `CCC(C)(C)C`, with 5.53% [at 78.8 µM]; and `COc1cc(S(N)(=O)=O)cc(C(=O)O)c1OC`, with 1.51%; and `CCCCCCC(O)CO` (stereo not given), with -16.4%.
Then `c1cc2ccc3ccc4ccc5cccc6c(c1)c2c3c4c56`, with -0.521% [at 3.11 µM]; and `CC(=O)O[C@@H]1CC2C3CCc4cc(OC(=O)c5ccccc5)ccc4C3CCC2(C)[C@H]1OC(C)=O` (stereo not given in full), with 1.81%.
On to `O=S(=O)(O)c1cc(I)c(O)c2ncccc12`, for which the “viability change, negative = cytotoxic” value is 4.16%.
As for `CC(C)C[P+](C)(CC(C)C)CC(C)C`, the “viability change, negative = cytotoxic” value was -7.4% [at 78.8 µM].
The value for `C/C(Cl)=C/CCl` was 0.355% [at 78.8 µM]; that for `CC/C=C\CCOC(=O)c1ccccc1` was -9.93%.
`CC(O)CCCCn1c(=O)c2c(ncn2C)n(C)c1=O` (stereo not given): the “viability change, negative = cytotoxic” value was -4.76%.
Then `CCOC(=O)[C@H](CCc1ccccc1)N[C@H]1CS[C@H](c2cccs2)CN(CC(=O)O)C1=O`, with 0.806%; and `CN1CCN(C(=O)C2CCCCC2)CC1`, with -12.2%.
Then `C[C@]12C=CC(=O)C=C1[C@@H](F)C[C@@H]1[C@@H]2[C@@H](O)C[C@@]2(C)[C@H]1CC[C@]2(O)C(=O)CO`, with 2.77%; and `CC(C)(C)NCC(O)COc1cccc2c1CCC(=O)N2` (stereo not given), with -3.38%; and `CC(C)OCCO`, with 15.7%.
The value for `CC(CN1CC(=O)NC(=O)C1)N1CC(=O)NC(=O)C1` (stereo not given) was 5.06%; that for `O=C[C@@H](O)[C@H](O)[C@H](O)CO` was 2.32%; that for `Cc1ccc(S(=O)(=O)NC(=O)NN2CC3CCCC3C2)cc1` (stereo not given) was 9.2%.
Take `O=P(O)(O)C(O)(Cc1cccnc1)P(=O)(O)O`: the “viability change, negative = cytotoxic” value is 2.38%.
`CCOc1ccccc1OCCN[C@H](C)Cc1ccc(OC)c(S(N)(=O)=O)c1`: the “viability change, negative = cytotoxic” value is 15.6%.
